Reference: PubChem BioAssay (NCI)
About 83,000 compounds went through this panel and 20% of them were active in at least one assay; those are over-represented in the sample as a whole.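 Values shown are percent growth following 48 h exposure of cells in 96-well plates to a single concentration of compound; below 10 was considered active.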 Active and inactive are the calls of the source.

How the values were obtained:
Test in all cases: NCI-60 one-dose screen, 48 h (100 = growth as untreated, 0 = no growth, -100 = all killed)
Conditions in all cases: 10 µM unless noted
SR leukemia = system: SR leukemia
RPMI-8226 leukemia = system: RPMI-8226 leukemia
OVCAR-8 ovarian = system: OVCAR-8 ovarian
OVCAR-5 ovarian = system: OVCAR-5 ovarian
OVCAR-4 ovarian = system: OVCAR-4 ovarian
SK-OV-3 ovarian = system: SK-OV-3 ovarian
IGROV1 ovarian = system: IGROV1 ovarian
OVCAR-3 ovarian = system: OVCAR-3 ovarian
HS 578T breast = system: HS 578T breast
NCI/ADR-RES ovarian = system: NCI/ADR-RES ovarian
T-47D breast = system: T-47D breast
BT-549 breast = system: BT-549 breast
MDA-MB-435 melanoma = system: MDA-MB-435 melanoma
SW-620 colon = system: SW-620 colon
MCF7 breast = system: MCF7 breast
HCT-116 colon = system: HCT-116 colon
HCC-2998 colon = system: HCC-2998 colon
KM12 colon = system: KM12 colon

Measured: growth

N/C(=N\OC(=O)c1ccccc1)C(Cc1ccccc1)C(=O)NOC(=O)c1ccccc1 (stereo not drawn)
active: SR leukemia 6.24% | IGROV1 ovarian -63.2% | HS 578T breast -14.5% | MDA-MB-435 melanoma 5.12% | HCT-116 colon 2.08%
inactive: RPMI-8226 leukemia 16.4% | OVCAR-8 ovarian 38% | OVCAR-5 ovarian 101% | OVCAR-4 ovarian 66.8% | SK-OV-3 ovarian 103% | OVCAR-3 ovarian 51.3% | NCI/ADR-RES ovarian 18.3% | T-47D breast 76.1% | BT-549 breast 26.4% | SW-620 colon 65.3% | MCF7 breast 51.3% | HCC-2998 colon 96.4% | KM12 colon 24.2%

NS(=O)(=O)c1ccc(CCn2c(SCC(=O)N/N=C/c3cccnc3)nc3ccccc3c2=O)cc1
inactive: SR leukemia 65.3% | RPMI-8226 leukemia 49.7% | OVCAR-8 ovarian 75.1% | OVCAR-5 ovarian 108% | OVCAR-4 ovarian 94.6% | SK-OV-3 ovarian 115% | IGROV1 ovarian 104% | OVCAR-3 ovarian 84.7% | HS 578T breast 82.7% | NCI/ADR-RES ovarian 105% | T-47D breast 65.9% | BT-549 breast 79% | MDA-MB-435 melanoma 93.7% | SW-620 colon 96.7% | MCF7 breast 79.6% | HCT-116 colon 77.3% | HCC-2998 colon 111% | KM12 colon 81.8%

O=C1N(Cc2ccccc2Cl)c2ccccc2C12NN=C(c1ccccc1)S2 (stereo not drawn)
inactive: SR leukemia 40% | RPMI-8226 leukemia 66.3% | OVCAR-8 ovarian 45.8% | OVCAR-5 ovarian 78.6% | OVCAR-4 ovarian 51.8% | SK-OV-3 ovarian 83.2% | IGROV1 ovarian 61.7% | OVCAR-3 ovarian 68.7% | HS 578T breast 69.6% | NCI/ADR-RES ovarian 45.2% | T-47D breast 72.3% | BT-549 breast 70% | MDA-MB-435 melanoma 68.5% | SW-620 colon 47.6% | MCF7 breast 53.5% | HCT-116 colon 43% | HCC-2998 colon 73.7% | KM12 colon 50.8%

O=C(/C=C/c1ccccc1)c1c[nH]c2ccccc2c1=O
active: RPMI-8226 leukemia -15.9% | OVCAR-8 ovarian -13.3% | OVCAR-5 ovarian 3.5% | IGROV1 ovarian -11.5% | OVCAR-3 ovarian -60.9% | HS 578T breast -18.8% | NCI/ADR-RES ovarian 0.29% | BT-549 breast -4.65% | MDA-MB-435 melanoma -18.4% | SW-620 colon -6.91% | HCT-116 colon 0.346% | KM12 colon 1.5%
inactive: SR leukemia 10.8% | OVCAR-4 ovarian 42.1% | SK-OV-3 ovarian 11.6% | T-47D breast 17.3% | MCF7 breast 10.6% | HCC-2998 colon 51.3%

CN1CCCN(CCNc2nccc(-c3c(-c4cccc(O)c4)nc4sccn34)n2)S1(=O)=O
inactive: SR leukemia 13.9% | RPMI-8226 leukemia 81.7% | OVCAR-8 ovarian 60.1% | OVCAR-5 ovarian 80.6% | OVCAR-4 ovarian 51.5% | SK-OV-3 ovarian 15.5% | IGROV1 ovarian 13.7% | OVCAR-3 ovarian 60.6% | HS 578T breast 54.3% | NCI/ADR-RES ovarian 102% | T-47D breast 60.7% | BT-549 breast 62.9% | MDA-MB-435 melanoma 11% | SW-620 colon 71% | MCF7 breast 74.1% | HCT-116 colon 21.2% | HCC-2998 colon 74.8%

Clc1ccc(Cl)c(N=Cc2ccc3c(c2)OCO3)c1
inactive: SR leukemia 114% | RPMI-8226 leukemia 99.9% | OVCAR-8 ovarian 97.8% | OVCAR-5 ovarian 103% | OVCAR-4 ovarian 108% | SK-OV-3 ovarian 105% | IGROV1 ovarian 114% | OVCAR-3 ovarian 115% | HS 578T breast 109% | NCI/ADR-RES ovarian 106% | T-47D breast 101% | BT-549 breast 96.2% | MDA-MB-435 melanoma 106% | SW-620 colon 107% | MCF7 breast 108% | HCT-116 colon 104% | HCC-2998 colon 98.5%

CC(C)(c1ccccc1)c1cc(O)c(C(C)(C)c2ccccc2)cc1O
inactive: SR leukemia 18.5% | OVCAR-8 ovarian 45.6% | OVCAR-5 ovarian 78.8% | OVCAR-4 ovarian 30.8% | SK-OV-3 ovarian 43.1% | IGROV1 ovarian 42.4% | OVCAR-3 ovarian 38.9% | HS 578T breast 47.4% | NCI/ADR-RES ovarian 43.7% | BT-549 breast 20.6% | MDA-MB-435 melanoma 35.1% | SW-620 colon 31.3% | MCF7 breast 12.3% | HCC-2998 colon 61% | KM12 colon 19.4%
active: RPMI-8226 leukemia 9.65% | T-47D breast -0.998% | HCT-116 colon 9.74%

COc1ccccc1CNCCCN1C(=O)c2ccc3c4c(ccc(c24)C1=O)C(=O)N(CCCNCCCN)C3=O
active: OVCAR-8 ovarian -24.4% | OVCAR-4 ovarian -99.3% | IGROV1 ovarian -2.92% | OVCAR-3 ovarian -19.3% | T-47D breast -21.6% | MDA-MB-435 melanoma -69.4% | SW-620 colon -7.85% | MCF7 breast -42.7% | HCT-116 colon -1.03% | HCC-2998 colon -5.58% | KM12 colon 1.76%
inactive: SR leukemia 10% | RPMI-8226 leukemia 17.5% | OVCAR-5 ovarian 37.9% | SK-OV-3 ovarian 34.7% | HS 578T breast 30.7% | NCI/ADR-RES ovarian 33.7% | BT-549 breast 55%

COc1cc(C2CC(c3ccc(C)cc3)=NN2C=O)ccc1Oc1ccnc2cc(Cl)ccc12 (stereo not drawn)
inactive: SR leukemia 96.6% | RPMI-8226 leukemia 87.8% | OVCAR-8 ovarian 60.3% | OVCAR-5 ovarian 98% | OVCAR-4 ovarian 95.8% | IGROV1 ovarian 77.2% | OVCAR-3 ovarian 39.5% | NCI/ADR-RES ovarian 65.8% | T-47D breast 76% | BT-549 breast 43.8% | MDA-MB-435 melanoma 99% | SW-620 colon 102% | MCF7 breast 79.1% | HCT-116 colon 46.5% | HCC-2998 colon 69.6% | KM12 colon 104%
active: SK-OV-3 ovarian -15.4% | HS 578T breast 7.47%

CC1CCCN(CCCCOc2ccc(-c3ccc(C#N)cc3)cc2)C1 (stereo not drawn)
inactive: SR leukemia 86.8% | RPMI-8226 leukemia 71.1% | OVCAR-8 ovarian 82.3% | OVCAR-5 ovarian 97.1% | OVCAR-4 ovarian 93.8% | SK-OV-3 ovarian 95.3% | IGROV1 ovarian 107% | OVCAR-3 ovarian 98.6% | HS 578T breast 87.4% | NCI/ADR-RES ovarian 89.7% | T-47D breast 79.1% | BT-549 breast 85.6% | MDA-MB-435 melanoma 99.4% | SW-620 colon 96.8% | MCF7 breast 86.4% | HCT-116 colon 87.8% | HCC-2998 colon 86.6% | KM12 colon 96.1%

O=S1(=O)NCCCN1CCNc1nccc(-c2c(-c3cccc(O)c3)nc3sccn23)n1
inactive: SR leukemia 23.2% | RPMI-8226 leukemia 107% | OVCAR-8 ovarian 83% | OVCAR-5 ovarian 108% | OVCAR-4 ovarian 85.4% | SK-OV-3 ovarian 43.6% | IGROV1 ovarian 56.7% | OVCAR-3 ovarian 73.3% | HS 578T breast 70.4% | NCI/ADR-RES ovarian 116% | T-47D breast 78.3% | BT-549 breast 86% | MDA-MB-435 melanoma 24.6% | SW-620 colon 88% | MCF7 breast 91.8% | HCT-116 colon 31% | HCC-2998 colon 108% | KM12 colon 102%

Nc1c(C(=O)Nc2cccc(Cl)c2)sc2nc3c(cc12)C(=O)CCC3
inactive: SR leukemia 39.1% | RPMI-8226 leukemia 51.8% | OVCAR-8 ovarian 75.3% | OVCAR-5 ovarian 58.3% | OVCAR-4 ovarian 60.4% | SK-OV-3 ovarian 35.2% | IGROV1 ovarian 52.4% | OVCAR-3 ovarian 10.3% | NCI/ADR-RES ovarian 17.7% | T-47D breast 52.9% | BT-549 breast 66.4% | SW-620 colon 31.3% | MCF7 breast 16.7% | HCT-116 colon 27.4% | KM12 colon 21.6%
active: HS 578T breast 4.53% | MDA-MB-435 melanoma -39.1% | HCC-2998 colon 8.27%

COc1ccc(-c2conc2-n2nc(-c3ccccc3)nc2-c2ccccc2)cc1
inactive: SR leukemia 76.2% | RPMI-8226 leukemia 106% | OVCAR-8 ovarian 110% | OVCAR-5 ovarian 104% | OVCAR-4 ovarian 104% | SK-OV-3 ovarian 107% | IGROV1 ovarian 101% | OVCAR-3 ovarian 131% | HS 578T breast 111% | NCI/ADR-RES ovarian 99.1% | T-47D breast 102% | BT-549 breast 104% | MDA-MB-435 melanoma 105% | SW-620 colon 104% | MCF7 breast 89.1% | HCT-116 colon 97.2% | HCC-2998 colon 105% | KM12 colon 110%

C#C[C@]1(O)CC[C@H]2[C@@H]3CC=C4c5sc(-c6cccc(Br)c6)nc5CC[C@]4(C)[C@H]3CC[C@@]21C
inactive: SR leukemia 45.6% | OVCAR-8 ovarian 98.7% | OVCAR-5 ovarian 75.5% | OVCAR-4 ovarian 100% | SK-OV-3 ovarian 95.9% | IGROV1 ovarian 102% | OVCAR-3 ovarian 101% | HS 578T breast 69.5% | NCI/ADR-RES ovarian 91.1% | T-47D breast 80.6% | BT-549 breast 87.3% | MDA-MB-435 melanoma 91.7% | SW-620 colon 87.9% | MCF7 breast 55.3% | HCT-116 colon 83.6% | HCC-2998 colon 85.1%
active: RPMI-8226 leukemia 2.09%

O=S1(=O)NCCN1CCNc1nccc(-c2c(-c3cccc(O)c3)nc3sccn23)n1
inactive: SR leukemia 62.2% | RPMI-8226 leukemia 102% | OVCAR-8 ovarian 103% | OVCAR-5 ovarian 91.9% | OVCAR-4 ovarian 131% | SK-OV-3 ovarian 97.4% | IGROV1 ovarian 105% | OVCAR-3 ovarian 108% | HS 578T breast 95.9% | NCI/ADR-RES ovarian 107% | T-47D breast 106% | BT-549 breast 135% | MDA-MB-435 melanoma 34.7% | SW-620 colon 127% | MCF7 breast 103% | HCT-116 colon 97.8% | HCC-2998 colon 113% | KM12 colon 108%

COc1cc(C2CC(c3ccc(Cl)cc3)=NN2C(C)=O)ccc1Oc1nc2c(c(=O)n(C)c(=O)n2C)n1C (stereo not drawn)
inactive: SR leukemia 78.5% | RPMI-8226 leukemia 72.1% | OVCAR-8 ovarian 92.2% | OVCAR-5 ovarian 108% | OVCAR-4 ovarian 67.9% | SK-OV-3 ovarian 112% | IGROV1 ovarian 82.3% | OVCAR-3 ovarian 102% | HS 578T breast 80.5% | NCI/ADR-RES ovarian 61.6% | T-47D breast 76.8% | BT-549 breast 83.2% | MDA-MB-435 melanoma 64.1% | SW-620 colon 98.1% | MCF7 breast 70.2% | HCT-116 colon 85.5% | HCC-2998 colon 87.3% | KM12 colon 78.2%

COc1cc(/C=C\c2cc(/C=C\c3ccc(O)c(OC)c3)n(C(=O)Nc3ccc(C(F)(F)F)cc3)n2)ccc1O
active: RPMI-8226 leukemia -0.214% | OVCAR-8 ovarian 0.433% | HCT-116 colon -53.7%
inactive: SR leukemia 13.2% | OVCAR-5 ovarian 115% | OVCAR-4 ovarian 76.7% | SK-OV-3 ovarian 66.1% | IGROV1 ovarian 42.8% | OVCAR-3 ovarian 13.8% | HS 578T breast 51.9% | NCI/ADR-RES ovarian 51.7% | T-47D breast 47.4% | BT-549 breast 19% | MDA-MB-435 melanoma 27.8% | SW-620 colon 18% | MCF7 breast 22.9% | HCC-2998 colon 103% | KM12 colon 41.4%
